Molecules are shown by their SMILES. Calls of active or inactive are those of the source. Unless noted, the rule behind the calls is not given here.

Assay [1] deals with Wnt5a (protein binding on small-molecule microarray). Description: small molecules binding Wnt5a protein – biophysical, small-molecule microarray, 635/667 nm fluorescence, primary screen (AID 1142).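 Note: fluorescence read at 667 nm with signal to noise per printed feature.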 The settings on record: 635 nm fluorescence, higher = more signal.
A short description of assay [2]: ATP-based viability of Huh7 replicon cells – cell-based, CellTiter-Glo luminescence, basal, 48 h, cytotoxicity control for HCV replication inhibitor project, primary screen (AID 1143).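 Note: Huh7 hepatoma cells carrying a hepatitis C replication reporter with no stimulus; test concentration not given here.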 The settings on record: higher = more signal, called active from +8 up or from −8 down. (Replicon systems follow genome replication, usually without infectious particles.)
A short description of assay [3]: Pseudomonas biofilm growth suppression – PAO1 strain, BacTiter-Glo luminescence, LB-PBS, primary screen (AID 1144). The settings on record: P. aeruginosa PAO1 biofilm, 12 h, higher = more signal.
Assay [4] is described as follows: basal CRE-LacZ reporter activity in PC12 – cell-based, unstimulated, primary screen (AID 1145). Particulars: no forskolin, luminescence, 4.5 h, higher = more signal, called active from +8 up or from −8 down.
Assay [5] is described as follows: forskolin-driven CRE-LacZ activity in PC12 – cell-based, CRE-LacZ reporter, forskolin-stimulated, primary screen (AID 1146).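 Note: PC12 cells with 6xCRE LacZ reporter stimulated by forskolin 10 µM; beta-galactosidase reporter signal reflecting CREB driven transcription.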 Particulars: luminescence, 4.5 h, higher = more signal, called active from +8 up or from −8 down.
For assay [6], the target named is Streptavidin (Streptomyces avidinii) (UniProt P22629). Description: compounds binding control protein streptavidin – biophysical, small-molecule microarray, 635/667 nm fluorescence, artefact control for SMM compound annotation, primary screen (AID 1147).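 Note: signal reflects streptavidin binding to arrayed compounds as a control protein.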 Particulars: higher = more signal.
The nature of assay [7]: probe aInhba binding on compound microarray – biochemical, small-molecule microarray, 635/667 nm fluorescence, primary screen (AID 1148).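 Note: score merges 667nm spot fluorescence with signal-to-noise for antibody binding to printed compounds.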 Particulars: higher = more signal.
The target in assay [8] is Torsin-1A (Homo sapiens) (UniProt O14656). Description: TOR1A wild-type binding on microarray – cell lysate, small-molecule microarray, lysate, 635/667 nm, primary screen (AID 1149). Particulars: COS7 hTOR1A-WT lysate, 635 nm fluorescence, higher = more signal.
Assay [9] shares this target. Description: torsin A mutant lysate binding on microarrays – cell lysate, small-molecule microarray, COS7 lysate, 635/667 nm fluorescence, primary screen (AID 1150).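 Note: score pools 667 nm emission and signal to noise measuring lysate protein binding.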 Particulars: COS7 hTOR1A mutant lysate, 635 nm fluorescence, higher = more signal.
Assay [10] deals with Sonic hedgehog protein (Shh). Description: Sonic hedgehog microarray binding compounds – biochemical, small-molecule microarray, 635/667 nm fluorescence, primary screen (AID 1151).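 Note: Shh protein binding to compounds spotted on small-molecule microarray slides; score combines spot fluorescence intensity with signal-to-noise across triplicate slides.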 The settings on record: 635 nm fluorescence, higher = more signal.

Chain of Torsin-1A (Homo sapiens) (O14656 whole entry, looked up): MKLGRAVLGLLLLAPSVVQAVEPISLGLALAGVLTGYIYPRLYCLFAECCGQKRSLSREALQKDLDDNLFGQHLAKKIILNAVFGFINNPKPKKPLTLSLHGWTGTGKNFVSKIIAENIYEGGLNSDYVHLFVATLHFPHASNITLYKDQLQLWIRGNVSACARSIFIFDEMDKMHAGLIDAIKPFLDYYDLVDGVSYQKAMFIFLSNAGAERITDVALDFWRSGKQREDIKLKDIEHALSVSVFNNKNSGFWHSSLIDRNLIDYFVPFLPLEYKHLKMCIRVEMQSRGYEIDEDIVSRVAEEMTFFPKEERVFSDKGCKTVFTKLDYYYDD
Chain of Streptavidin (Streptomyces avidinii) (P22629 whole entry, looked up): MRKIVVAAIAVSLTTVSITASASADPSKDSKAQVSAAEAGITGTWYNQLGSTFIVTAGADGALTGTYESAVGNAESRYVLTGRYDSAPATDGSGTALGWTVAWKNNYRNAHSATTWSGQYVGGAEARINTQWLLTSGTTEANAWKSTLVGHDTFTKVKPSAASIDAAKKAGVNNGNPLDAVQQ

On to `[N-]=[N+]=NCc1ccccc1[C@H]1OC(c2ccc(OCCCO)cc2)=N[C@@]1(Cc1ccccc1)C(=O)O`, for which the composite z-score was 0.631 in assay [1]; 1.37 in assay [6]; -0.0477 in assay [7]; 0.112 in the assay with Torsin-1A (Homo sapiens) [8]; 0.381 with Torsin-1A (Homo sapiens) [9]; -0.22 in assay [10]. Moreover, the z-score is -1.01 (inactive) in assay [2], 0.564 (inactive) in assay [3], -1.19 (inactive) in assay [4] and -0.609 (inactive) in assay [5].

As for `CCCCCCC#C[Si](O[C@H](c1ccccc1)c1cn([C@H](C)c2ccccc2)nn1)(C(C)C)C(C)C`, the composite z-score in assay [1] is -0.0509; in assay [6] it was 0.247; in assay [7], -0.361; in the assay with Torsin-1A (Homo sapiens) [8], 0.381; in the assay with Torsin-1A (Homo sapiens) [9] it was 1.26; in assay [10], 0.573. The z-score is -0.658 (inactive) in assay [2], 0.121 (inactive) in assay [3], -0.127 (inactive) in [4] and 0.15 (inactive) in assay [5].

Turning to `COc1ccc(CCNC(=O)[C@@]2(C)c3ccccc3C(=O)N(Cc3ccccc3)[C@H]2c2ccc(CO)cc2)cc1`, the composite z-score is 0.968 in assay [1]; 1.3 in assay [6]; 0.122 in [7]; 2.07 with Torsin-1A (Homo sapiens) [8]; 1.67 in the assay with Torsin-1A (Homo sapiens) [9]; 2.16 in assay [10]. In addition, the z-score in [2] was -5.28 (inactive); in assay [3], -2.01 (inactive); in [4], 0.208 (inactive); in assay [5], 0.303 (inactive).

Turning to `CCCC[C@@H]1C[C@H]1[C@@H](NC(=O)c1ccco1)c1ccccc1`, the composite z-score is -0.609 in [1]; -1.27 in assay [6]; -0.258 in assay [7]; -3.91 with Torsin-1A (Homo sapiens) [8]; -1.3 in the assay with Torsin-1A (Homo sapiens) [9]; -1.88 in [10]. For the same compound, the z-score was -2.87 (inactive) in assay [2], 0.0548 (inactive) in [3], 0.783 (inactive) in assay [4] and -0.787 (inactive) in assay [5].

On to `CO[C@H]1O[C@H](CO)[C@@H](OC(=O)Nc2cccc(F)c2)[C@H](OC(=O)Nc2ccccc2-c2ccccc2)[C@@H]1OC(=O)Nc1ccccc1-c1ccccc1`, for which the composite z-score came to 0.21 in [1]; 1.88 in assay [6]; 0.212 in [7]; 0.838 in the assay with Torsin-1A (Homo sapiens) [8]; 0.886 in the assay with Torsin-1A (Homo sapiens) [9]; 0.667 in [10]. Further, the z-score in [2] is -5.49 (inactive); in [3], -0.579 (inactive); in [4], 0.306 (inactive); in [5] it was 0.0811 (inactive).

`O=C1O[C@@H](c2ccccc2)[C@@H](c2ccccc2)N2[C@@H](c3ccc(O)cc3)[C@]3(C(=O)Nc4ccc(C#CCCO)cc43)[C@@H](C(=O)N3CCCCCCC3)[C@H]12`: the composite z-score turned out to be 0.409 in assay [1]; 1.55 in assay [6]; 1.46 in [7]; 1.37 with Torsin-1A (Homo sapiens) [8]; 1 with Torsin-1A (Homo sapiens) [9]; 0.887 in [10]. The z-score in assay [2] was -0.915 (inactive); in [3] it was -0.547 (inactive); in [4] it was -0.114 (inactive); in assay [5], -0.394 (inactive).

As for `COC(=O)[C@@]1(Cc2ccccc2)[C@H]2c3cc(C(=O)N(C)C)n(Cc4ccccc4)c3C[C@H]2CN1C(=O)c1ccccc1`, the composite z-score was 0.347 in assay [1]; 1.68 in assay [6]; 0.209 in assay [7]; -0.314 in the assay with Torsin-1A (Homo sapiens) [8]; 0.766 with Torsin-1A (Homo sapiens) [9]; -0.867 in [10]. For the same compound, the z-score in [2] is -0.513 (inactive); in assay [3], 0.0307 (inactive); in [4], 0.776 (inactive); in assay [5] it was 1.08 (inactive).

Take `[N-]=[N+]=NCc1ccccc1C[C@]1(C(=O)NCCN2CCOCC2)N=C(c2ccc(OCCCO)cc2)O[C@H]1c1ccccc1CN=[N+]=[N-]`: the composite z-score in assay [1] turned out to be 0.888; in assay [6] it was 0.803; in assay [7], 0.0155; with Torsin-1A (Homo sapiens) [8], 0.0892; with Torsin-1A (Homo sapiens) [9], 0.938; in assay [10], 1.45. The z-score was -6.14 (inactive) in assay [2], -1.12 (inactive) in [3], 1.34 (inactive) in assay [4] and -0.887 (inactive) in assay [5].

On to `C=CC[C@@]1(C(=O)NCc2ccccc2)N=C(c2ccc(OCCCO)cc2)O[C@@H]1c1ccccc1CN=[N+]=[N-]`, for which the composite z-score in [1] was 0.521; in assay [6], 0.579; in [7], 0.122; with Torsin-1A (Homo sapiens) [8], -0.805; in the assay with Torsin-1A (Homo sapiens) [9], 0.287; in assay [10] it was -0.629. Further, the z-score in assay [2] is -3.66 (inactive); in assay [3] it was -0.315 (inactive); in [4] it was 3.13 (inactive); in [5], 2.93 (inactive).

These data come from PubChem BioAssay.
